Measurements: PubChem BioAssay AID488789 (Broad Institute, 2010)
Potency and affinity values are given separately. Records with an inconclusive call do not appear. Calls of active or inactive are those of the source.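 Rule for the calls: active = samples whose fitted half-maximal inhibition concentration is no more than ten times the top valid dose tested; inconclusive = flat response between -70 and -30, or invalid curve fit; inactive = flat within 30 of zero, potency above limit, or signal rising.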

biological target: Trypsin (Sus scrofa) (UniProt P00761); test: trypsin protease activity blockade – biochemical, quenched peptide fluorescence, cherry-pick, selectivity assay for Rce1 protease inhibitor project, dose response (AID 488789); settings: porcine trypsin, quenched peptide cleavage fluorescence; series mostly up to 10 µM;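 note: more negative means stronger trypsin inhibition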
Sequence (P00761 whole entry, looked up): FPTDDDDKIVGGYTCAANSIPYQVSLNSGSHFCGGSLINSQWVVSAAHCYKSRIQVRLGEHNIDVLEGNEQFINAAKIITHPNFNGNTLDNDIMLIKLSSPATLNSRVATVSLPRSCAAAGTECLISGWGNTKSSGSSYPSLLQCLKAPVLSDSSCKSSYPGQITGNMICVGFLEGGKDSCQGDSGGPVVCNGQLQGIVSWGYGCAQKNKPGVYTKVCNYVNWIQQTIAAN

outcome, inactive:
Cc1cc(C)n(Cc2ccc(NC(=O)c3ccc(COc4ccccc4Br)cc3)cc2)n1, Cc1cc(C)cc(N2CC(O)=C(c3nc4ccccc4c(=O)[nH]3)C2=N)c1, COc1cc(-c2nc3ccccn3c2/N=C/c2cccc(OC)c2O)ccc1O, COC(C/C=C/[C@@H](O)[C@H](C)OCc1ccccc1)OC, CC(C)c1c(C(=O)N/N=C/c2ccsc2)nnn1-c1nonc1N, CCCCCCCCCC[N+](C)(C)CC/C=C1/c2ccccc2Sc2ccc(Cl)cc21, COc1cccc(NC(=O)Nc2cccn(Cc3ccc(C)cc3)c2=O)c1, Cc1cc(NS(=O)(=O)c2ccccc2)c([N+](=O)[O-])cc1C, CC(C)c1c(C(=O)N/N=C/c2cccc3ccccc23)nnn1-c1nonc1N, O=C1NC2(C=Cc3c(ccc4ccccc34)O2)Oc2ccccc21 (centres undefined), COC(C/C=C/[C@H](O)[C@H](C)OCc1ccccc1)OC, Cc1ccc2c(C)c(C(=O)N(Cc3ccc(F)cc3)C3CCS(=O)(=O)C3)oc2c1 (centres undefined), CC1CCN(Cc2c(C(=O)N/N=C/c3cccc(C(F)(F)F)c3)nnn2-c2nonc2N)CC1, O=C(C(Cc1ccccc1)N1C(=O)c2ccccc2C1=O)N1c2ccccc2CCc2ccccc21 (centres undefined), O=C(CC1(O)C(=O)N(C/C=C/c2ccccc2)c2ccccc21)c1ccccn1 (centres undefined), FC(F)(F)c1cc(Oc2ccccc2)ncc1-c1nnc(-c2ccccc2Cl)o1, CC(=O)N1c2ccc([N+](=O)[O-])cc2NC(=O)CC1C (centres undefined), COc1ccc2cc(C(=O)C3CCCN(C(=O)c4cc(=O)n(C)c(=O)n4C)C3)ccc2c1 (centres undefined), CCOc1ccc(NC(=O)CCSc2ccc(C)cc2)cc1
